From PubChem BioAssay
Most compounds without a hit are left out; they make up all but 7.3% or so of the library.
Rab9 promoter act – activators of Rab9 promoter. 2.8% of 320,000 active. Huh7 Rab9 promoter-luciferase reporter, luminescence, 24 h. Potency, µM (doses to about 9.22 µM), for inactives: at the highest dose activation, negative = inhibition, hits mostly activators; also: % of control where 0% means no effect; nearly all actives have a fitted effect of over 60% in size
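Stable Rab9-luc Huh7, 1500 cells/well, 2 h settle; cmpd in DMSO, 24 h, 37 °C/5% CO2; luciferase reagent 10 min RT; luminescence.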
FLuc counter – counter-screen for miR-21 project: firefly luciferase inhibitors or activators; P08659; purified FLuc, Km substrates, luminescence inhibition; Potency, µM (doses to about 57.5 µM), without a hit: at the top dose activity change, negative = inhibition, usual class: inhibitors; 6.9% of 360,000 active; AID 588342;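 also: plate controls were vehicle for no effect and reference inhibitor for full effect; nearly all actives have a fitted effect of over 55% in size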
Target sequence (P08659 whole entry, looked up): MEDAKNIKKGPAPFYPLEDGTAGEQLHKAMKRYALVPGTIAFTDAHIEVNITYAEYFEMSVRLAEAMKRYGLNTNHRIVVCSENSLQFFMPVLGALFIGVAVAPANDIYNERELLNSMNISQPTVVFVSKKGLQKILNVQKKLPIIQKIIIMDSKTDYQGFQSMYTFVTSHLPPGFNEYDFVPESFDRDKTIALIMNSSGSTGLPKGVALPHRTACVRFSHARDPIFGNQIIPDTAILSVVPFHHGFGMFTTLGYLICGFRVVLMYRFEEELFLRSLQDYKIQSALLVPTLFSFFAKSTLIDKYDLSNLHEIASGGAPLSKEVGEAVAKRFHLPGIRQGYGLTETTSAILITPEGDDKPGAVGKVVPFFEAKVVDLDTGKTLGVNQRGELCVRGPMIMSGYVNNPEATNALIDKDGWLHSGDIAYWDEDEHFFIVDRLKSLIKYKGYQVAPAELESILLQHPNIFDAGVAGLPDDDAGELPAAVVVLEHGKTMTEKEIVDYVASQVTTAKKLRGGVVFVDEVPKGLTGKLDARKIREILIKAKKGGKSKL
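Biochemical qHTS of compounds, final roughly 60 µM downward over six points, against 10 nM purified firefly luciferase using Km concentrations of substrates (10 uM D-luciferin, 10 uM ATP) in Tris acetate pH 7.5 buffer; luminescence output.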
SMN2 splice up – enhancers of SMN2 splice variant expression; Potency, µM (highest dose often 46.1 µM), inactives show top-dose activity change, positive = activation, usual class: activators; HEK293 SMN2-luciferase splicing reporter, luminescence, 30-36 h; 2.8% of 210,000 active; also: % of control where 0% means no effect; nearly all actives have a fitted effect of over 55% in size
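qHTS luciferase splicing reporter: luminescence rises when SMN2 exon 7 is included in transfected HEK293 cells. Compound exposure lasted 30-36 h at 37C, with 4.5 mM final sodium butyrate as control, followed by a ONE-Glo read.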
KinaseGlo FLuc – Kinase-Glo luciferase inhibition (counter-screen); 0.28% of 200,000 active; Kinase-Glo luciferase, ATP luminescence, 8 min; Potency, µM (doses to about 38.3 µM), for the others: at the top dose activity change, negative = inhibition, most hits filed as inhibitors; also: % is scaled to controls: 0 for no effect and ±100 for the full control effect; nearly all actives have a fitted effect of over 60% in size
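Compounds were added to a substrate mix at pH 7.2 (50 mM imidazole, 10 uM ATP, within the enzyme's linear range), followed by Kinase-Glo detection reagent; luminescence was measured after 8 minutes at ambient temperature.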
NPC1 promoter act – activators of NPC1 promoter | 2.4% of 320,000 active | Potency, µM (top dose mostly 9.22 µM), for the others: top-dose activation, hits mostly activators | Huh7 NPC1 promoter luciferase reporter, 24 h | AID 485313; also: % of control where 0% means no effect; nearly all actives have a fitted effect of over 60% in size
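Stably transfected Huh7 (NPC1 promoter→luciferase), 1500 cells/well in Opti-MEM + 10% FBS, 2 h settle, then compound 24 h at 37 °C. Luminescence after 10 min with Amplite reagent.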
* hit, by the source's call; ? = inconclusive; · = no result given; [ ] = remark or other dose. Calls follow the shape of the dose curve; as a rule, active = well fitted curve in the direction sought with a large enough effect; inconclusive = small, poorly fitted or top-dose-only effect, or another doubt; inactive = no such curve, though single readings can be large; an effect the other way counts as inactive or inconclusive. Potency is read from the fitted curve at half-maximal effect.

SMILES	Rab9 promoter act	FLuc counter	SMN2 splice up	KinaseGlo FLuc	NPC1 promoter act
COc1ccc2c(c1)CC/C(=C/c1ccco1)C2=O	3.5µM*	0.67µM*	18µM*	-21%	2.2µM*
c1cncc(CSc2ccc(-c3cccnc3)nn2)c1	-2%	-9%	11%	-1%	0%
CCOc1ccc(C(=O)c2cn(CC(=O)Nc3cccc(OC)c3)c3cc4c(cc3c2=O)OCCO4)cc1	·	7%	-5%	·	·
CC(C)CN1C(=O)c2ccc(C(=O)Nc3ccccc3C(=O)O)cc2C1=O	4.5µM*	3µM*	·	·	2.5µM*
Cc1ccc(O)c(C(=O)c2cnn(-c3ccccc3)c2)c1	3%	?	·	-11%	-1%
COc1cccc(NC(=O)c2oc3ccccc3c2NC(=O)COc2ccccc2C)c1	·	-14%	16%	·	·
CCC(C)NS(=O)(=O)c1ccc(N2CCCCS2(=O)=O)cc1 (centres undefined)	·	-2%	·	·	·
O=C(Nc1ccc(F)cc1)c1ccc2ncsc2c1	3.5µM*	24µM*	·	·	2.2µM*
CCN1CCN(c2ccc(NC(=O)c3ccc(C#N)cc3F)cc2Cl)CC1	-2%	-7%	-12%	0%	5%
CN1CCS/C1=C/C=C1/SC(=S)N(Cc2ccccc2)C1=O	?	?	23%	-2%	18%
Cc1nc2ccc(NC(=O)Cc3ccccc3F)cc2s1	?	6.7µM*	11µM*	-18%	2.8µM*
O=C1Nc2ccccc2/C1=C/c1ccc([N+](=O)[O-])cc1	-3%	?	·	·	0%
O=C(CSc1nccn1-c1ncc(C(F)(F)F)cc1Cl)c1ccc(Cl)cc1	3.5µM*	?	7%	0%	4µM*
N/C(=N\c1nc2ccccc2o1)NC(=O)c1ccccc1NC(=O)c1ccccc1	3%	2%	25%	-1%	9%
CCOC(=O)Cc1csc(NC(=O)CSc2nnc(-c3ccncc3)o2)n1	-3%	3%	-1%	-1%	0%
O=C1CC(c2nc(-c3ccccc3)no2)CN1c1ccc2c(c1)OCCO2 (centres undefined)	·	-1%	·	·	·
CCC(C)NC(=O)c1ccc(NS(=O)(=O)c2ccc3[nH]c(=O)[nH]c3c2)cc1 (centres undefined)	1%	17µM*	·	·	13%
COc1ccc(/C=N/NC(=S)SC)cc1OC	-3%	11µM*	-3%	-1%	-3%
Nc1c(-c2ccc3c(c2)OCCO3)oc2ccccc2c1=O	?	9.5µM*	·	·	?
O=C(/C=C/c1ccc2c(c1)OCO2)c1cccnc1	-1%	15µM*	·	·	2%
CCn1cc(Br)c(C(=O)Nc2nccs2)n1	14%	?	21%	-2%	17%
CCN(CC)S(=O)(=O)c1ccc2oc(C(=O)Nc3cc(C)ccc3OC)c(C)c2c1	·	-1%	·	·	·
Cc1ccccc1NC(=S)c1nc2ccccc2[nH]1	27%	11µM*	29%	-5%	25%
C=CCSc1nc2c(cnn2-c2ccccc2)c(=O)n1N	1.4µM*	8.5µM*	·	·	1.4µM*
Cc1cc(C)c2nc(/N=C(\N)NC(=O)c3ccccc3)nc(C)c2c1	-7%	?	·	·	-5%
SMILES	Rab9 promoter act	FLuc counter	SMN2 splice up	KinaseGlo FLuc	NPC1 promoter act
CCc1nn2c(=O)cc(COC(=O)c3cccc(NC(=O)c4ccccc4C)c3)nc2s1	·	0%	·	·	·
COC(=O)c1cccc(NC(=O)c2ccc3c(c2)C(=O)N(C(C)(C)C)C3=O)c1	?	2.7µM*	·	·	?
CC(CC(=O)Nc1ccc(F)cc1)S(=O)(=O)c1cc2c3c(c1)CCN3C(=O)CC2 (centres undefined)	·	-2%	·	·	·
CC1CCN(C(=O)C(C)Sc2nc(-c3ccccc3)cc(C(F)(F)F)n2)CC1 (centres undefined)	-2%	-7%	-20%	-4%	-5%
COc1ccc(OC)c(/C=C/C(=O)Nc2cccc(S(=O)(=O)NC3=NCCCCC3)c2)c1	-2%	?	·	·	-2%
CC(=O)c1c(C)[nH]c(C(=O)Nc2ccccn2)c1C	3.2µM*	9.5µM*	·	·	1.3µM*
CCN(CC)S(=O)(=O)c1cccc(C(=O)N/N=C/c2c(C)nn(-c3ccccc3)c2Cl)c1	-1%	3%	-20%	1%	3%
O=C(c1ccc(-c2cccc(Cl)c2Cl)o1)N1CCOCC1	1.3µM*	?	11µM*	-7%	?
O=C(/C=C/c1ccc(O)c(O)c1)OC1C[C@](O)(C(=O)O)C[C@@H](O)[C@H]1O (some centres undefined)	·	·	6%	·	·
CCc1cc2c(=O)c(-c3ccc4c(c3)OCCO4)coc2cc1OC(=O)c1ccco1	2µM*	1.1µM*	?	1%	1.8µM*
O=C(NCc1cccs1)c1cc2ccccc2o1	4%	19µM*	7%	8%	23%
C=CCNc1ncnc2c1[nH]c1ccccc12	-10%	?	·	·	3%
O=C(NCCN1CCOCC1)c1cc(-c2ccc(F)cc2)nc2ccccc12	1%	?	·	·	1%
CC(=O)Oc1ccc2c(=O)c(-c3nc4ccccc4s3)coc2c1	1.3µM*	1.1µM*	13µM*	10µM*	1.3µM*
Clc1ccc2[nH]c(-c3ccccc3)cc2c1	2.5µM*	11µM*	?	8%	3.2µM*
COc1cccc(NC(c2nnc(-c3ccccc3)o2)c2ccc(F)cc2Cl)c1 (centres undefined)	·	-4%	-3%	·	·
Cc1ccc(NC2=C(Cl)C(=O)c3ccccc3C2=O)cc1	-33%	-23%	·	·	-34%
COC(=O)c1ccc(-c2ccc(/C=N/NC(=O)Cc3nnc(N)s3)o2)cc1	?	?	·	·	4.5µM*
COc1ccc(CNC(=O)c2ccc3nc(CCc4ccccc4)oc3c2)cc1OC	·	-19%	·	·	·
COc1ccccc1N1CCN(C(=O)c2ccc(-c3ccccc3)cc2)CC1	-3%	24µM*	·	·	-2%
CCOC(=O)c1nn(-c2ccc(C)cc2)cc1C(=O)c1ccccc1	2.8µM*	1.9µM*	11µM*	-20%	4µM*
COc1ccccc1CNC(=O)COc1ccc(C)cc1	2%	2%	·	·	3.2µM*
O=C(Oc1ccc(/C=N/O)cc1)c1ccccc1	?	12µM*	11%	-13%	0%
CS(=O)(=O)c1cccc(C(=O)Nc2cccc(-c3nc4ccccc4[nH]3)c2)c1	13%	12µM*	·	·	19%
CN(C)c1ccc(C=Nc2ccccc2)cc1	1%	0.43µM*	-8%	1%	-1%
SMILES	Rab9 promoter act	FLuc counter	SMN2 splice up	KinaseGlo FLuc	NPC1 promoter act
CCn1c(=O)c(C(=O)Nc2cnccn2)c(O)c2ccccc21	4%	0%	1%	-3%	6%
O=C(Nc1cccc(F)c1F)C1CCN(c2ncccn2)CC1	·	6%	-7%	·	·
Cc1cc(C)c(NC(=O)CCS(=O)(=O)c2cc3c(cc2Cl)NC(=O)CO3)c(C)c1	·	5%	·	·	·
COc1ccc(-n2c(C)cc(C3=NNC(=NC4CC4)SC3)c2C)cc1	0%	5.4µM*	4µM*	-6%	-2%
CCOC(=O)c1cnc(SCCc2ccccc2)nc1N	1.6µM*	3µM*	13µM*	-5%	3.2µM*
O=C(Nc1ccccc1-c1nc2ccccc2s1)c1ccc(F)cc1	·	-1%	-18%	·	·
O=C(CNC(=O)C1CCCCC1)Nc1ccc(Cl)cc1	3%	-5%	11µM*	4%	15%
N#C[C@H]1CN[C@H](N)N[C@@H]1N	·	·	-20%[9.22 µM]	-1%[7.66 µM]	·
